Laboratory results published in ChEMBL document CHEMBL4513146, “CO-ADD screening of Karazin Kharkiv National University (Ukraine) compounds”.
Entries with a potency or affinity are not part of this list.

Experiments:
Staphylococcus aureus = conditions: Concentration 32 ug.mL-1;; ASSAY_TEST Inhibition of Bacterial Growth; detection method Absorption (OD600); MEDIA CAMHB; plate type 384well; NBS; CORNING #3640; time 18 hr
Escherichia coli = conditions: Concentration 32 ug.mL-1;; ASSAY_TEST Inhibition of Bacterial Growth; detection method Absorption (OD600); MEDIA CAMHB; plate type 384well; NBS; CORNING #3640; time 18 hr

Compound | Inhibition (Staphylococcus aureus) [%] | Inhibition (Escherichia coli) [%]
CCCCn1c(=O)c2sccc2n2c(CCC(=O)Nc3ccc(OC(F)(F)F)cc3)nnc12 | 0.43 | -8.31
COc1cccc(-n2ccn3c(SCC(=O)c4cc(C)c(C)cc4C)nnc3c2=O)c1 | 15.67 | -4.7
O=C(Cn1nc2c(N3CCOCC3)nccn2c1=O)NCc1cccc(C(F)(F)F)c1 | 16.25 | -1.74
Cc1ccc(NC(=O)Cn2c(=O)c3nnc(C(C)C)n3c3ccccc32)cc1 | -2.26 | 0.43
Cc1ccc(Oc2nccn3c(=O)n(CC(=O)Nc4ccccc4C(F)(F)F)nc23)cc1 | 6.18 | 0.58
Cc1ccc(-n2ccn3c(=O)n(Cc4ccccc4Cl)nc3c2=O)cc1C | 0.51 | -7.32
CCCCN(CC)c1ccc2nnc(CCc3nc(-c4ccc5c(c4)OCO5)no3)n2n1 | -15.7 | 1.35
CCc1ccc(NC(=O)Cn2nc3c4cc(-c5ccc(Cl)cc5)nn4ccn3c2=O)cc1 | 10.21 | 3.59
CC(C)CCn1c(=O)c2ccc(C(=O)NC3CCCCC3)cc2n2c(=S)[nH]nc12 | -4.78 | -9.84
O=C(NCc1ccccc1)c1ccc2nn(CC(=O)N3CCN(c4ccc(F)cc4)CC3)c(=O)n2c1 | 4.28 | -2.47
CCCCOc1ccc(-c2cc3c4nnc(SCC(=O)Nc5cc(C)ccc5OC)n4ccn3n2)cc1 | -29 | -22.73
CCOc1ccc(C(=O)CSc2nnc3c(=O)n(-c4ccc(C)c(C)c4)ccn23)cc1 | 9.97 | -11.39
Cc1c(Cl)cccc1-n1ccn2c(=O)n(Cc3cccc(F)c3)nc2c1=O | 9.54 | -6.71
Cc1ccc(CNC(=O)Cn2nc3c(SC4CCCCC4)nccn3c2=O)cc1 | 7.11 | -3.86
CCc1nnc2c(=O)n(CC(=O)Nc3ccc(C#N)cc3)c3ccccc3n12 | 12.29 | -5.97
Cc1cccc(Oc2nc3ccccc3n3c(=O)n(CC(=O)Nc4ccc5c(c4)OCCO5)nc23)c1C | 10.6 | -1.83
COc1ccc(NC(=O)CSc2nnc3c(=O)n(-c4ccc(Br)cc4)ccn23)cc1 | 5.23 | 2.74
COC(=O)c1ccccc1NC(=O)CSc1nc2ccccc2n2c(C(C)C)nnc12 | 10.06 | -3.26
Cc1cc(C)cc(NC(=O)Cn2nc3c4cc(-c5ccc(Cl)cc5)nn4ccn3c2=O)c1 | 2.02 | 6.23
O=C(Cn1nc2c3cc(-c4ccc(Cl)cc4)nn3ccn2c1=O)N1CCN(c2ccccc2)CC1 | 8.68 | -1.74
CCCCn1c(=O)c2sccc2n2c(CCC(=O)NCCC34CC5CC(CC(C5)C3)C4)nnc12 | 7.09 | 0.44
COc1ccccc1CNC(=O)Cn1nc2c(N3CCC(C)CC3)nccn2c1=O | 13.11 | -0.77
CCc1ccccc1Sc1nccn2c(=O)n(CC(=O)Nc3cc(C)ccc3C)nc12 | 15.04 | 0.5
Cc1nnc2c(SCC(=O)N3CCN(c4ccc(F)cc4)CC3)nc3ccccc3n12 | 9.13 | 7.96

Compound | Inhibition (Staphylococcus aureus) [%] | Inhibition (Escherichia coli) [%]
O=c1c2sccc2n2c(=O)n(Cc3cccc(Br)c3)nc2n1Cc1cccs1 | -27.59 | -23.42
CCCN(C)c1nccn2c(=O)n(CC(=O)Nc3ccc(F)cc3)nc12 | 13.38 | -2.86
O=c1c2sccc2n2c(=O)n(Cc3ccc(Cl)cc3)nc2n1Cc1cccs1 | -8.27 | -9.25
COc1cccc(Cn2nc3n(CCC(=O)NC4CCCCC4)c(=O)c4ccccc4n3c2=O)c1 | 6.84 | -3.05
Cc1nnc2c(S(=O)(=O)N(Cc3cccc(F)c3)c3cccc(F)c3)cccn12 | 18.57 | 0.97
O=c1c2nn(Cc3ccccc3Cl)c(=O)n2ccn1-c1ccccc1 | -1.67 | -5.84
Cc1ccc(Cn2c(=O)c3ccccc3n3c(=O)n(CC#N)nc23)cc1 | 3.14 | -7.28
CC(C)c1nnc2c(=O)n(CC(=O)Nc3cccc(F)c3)c3ccccc3n12 | 22.23 | 3.96
CC1CC(C)CN(c2nccn3c(=O)n(CC(=O)Nc4cccc(C(F)(F)F)c4)nc23)C1 (configuration not stated) | 16.31 | 0.9
COc1ccccc1-n1ccn2c(SCc3ccccc3F)nnc2c1=O | 11.33 | -2.76
O=C(Cn1nc2c(SC3CCCCC3)nccn2c1=O)Nc1cccc(Cl)c1 | -15.22 | -17.9
COc1ccc(NC(=O)c2ccc3nn(CC(=O)Nc4ccccc4C(F)(F)F)c(=O)n3c2)cc1 | 9.89 | -3.73
Cc1cccc(CN(c2ccccc2)S(=O)(=O)c2cccn3c(C)nnc23)c1 | 5.16 | -11.12
CC1CCc2c(sc3ncn4c(=O)n(CC(=O)Nc5ccc6c(c5)CCC6)nc4c23)C1 (configuration not stated) | 4.65 | -2.81
CC(C)Cn1c(=O)c2sccc2n2c(=O)n(CC(=O)N3CCC(Cc4ccccc4)CC3)nc12 | -13.33 | -14.95
CCOc1ccc(NC(=O)Cn2nc3c(Oc4ccc(C)cc4)nccn3c2=O)cc1 | 5.72 | -4.41
Cc1nnc2ccc(S(=O)(=O)N(Cc3ccccc3F)c3ccc(F)c(F)c3)cn12 | 3.86 | -6.57
CCC(Sc1nnc2c(=O)n(-c3ccccc3)ccn12)C(=O)Nc1cc(F)ccc1F (configuration not stated) | 6.45 | -6.05
Cc1ccc(-c2cc3c4nnc(CCC(=O)NCCCc5ccccc5)n4ccn3n2)cc1C | 6.48 | 1.28
Cc1cc(C)cc(Nc2nc(C)cc3nn(CC(=O)NC4CCCC4)c(=O)n23)c1 | 11.66 | 0.01
Cc1cccc(NC(=O)CSc2nnc3ccc(C(=O)Nc4cccc(F)c4)cn23)c1 | 8.5 | -1.74
O=S(=O)(c1ccc2nncn2c1)N(Cc1cc(F)cc(F)c1)c1ccccc1 | 0.37 | -13.22
COc1cccc(-n2ccn3c(SCc4cccc(Cl)c4)nnc3c2=O)c1 | 12.15 | -0.34
O=C(Cn1nc2c(N3CCOCC3)nccn2c1=O)Nc1ccc(Br)cc1F | 13.39 | 2.9

Compound | Inhibition (Staphylococcus aureus) [%] | Inhibition (Escherichia coli) [%]
CCOc1ccc(C(=O)CSc2nnc3c(=O)n(-c4cccc(OC)c4)ccn23)cc1 | 5.74 | -13.86
Cc1cc(C)c(NC(=O)CSc2nc3ccccc3n3c(C)nnc23)c(C)c1 | 9.68 | -6.86
Cc1cccc(-c2nc(CSc3nc4ccccc4n4c(C(C)C)nnc34)c(C)o2)c1 | 9.08 | 2.13
O=c1c2nn(Cc3ccc(F)cc3)c(=O)n2ccn1-c1ccccc1 | 14.99 | -4.05
COc1ccc(-c2cc3c4nn(CC(=O)Nc5ccc6c(c5)OCO6)c(=O)n4ccn3n2)cc1 | 8.96 | 6.89
O=S(=O)(c1ccc2nncn2c1)N(Cc1cccc(Cl)c1)c1ccc2c(c1)OCO2 | 4.03 | -10.92
N#CCSc1nnc2c(=O)n(-c3ccccc3)ccn12 | 13.33 | 0.91
Cc1ccc(NC(=O)Cn2nc3c(SC4CCCCC4)nccn3c2=O)cc1 | 10.51 | -0.3
COc1cccc(NC(=O)Cn2nc3ccc(SCc4ccc(Cl)cc4)nn3c2=O)c1 | -4.03 | 0.27
COc1ccccc1Cn1c(=O)c2sccc2n2c(=O)n(Cc3cccc(C)c3)nc12 | 10.55 | 0.66
CCOc1ccc(-n2ccn3c(SCC(=O)Nc4cc(Cl)ccc4OC)nnc3c2=O)cc1 | 6.02 | 1.04
Cc1ccc(N(Cc2ccccc2)S(=O)(=O)c2ccc3nncn3c2)cc1F | -5.44 | -9.13
Cc1cccc(C)c1NC(=O)Cn1nc2c(SC3CCCCC3)nccn2c1=O | 9.56 | -6.16
CSc1cccc(NC(=O)Cn2nc3ccc(C(=O)NCc4ccccc4)cn3c2=O)c1 | 5.85 | -2.4
COC(=O)c1sccc1NC(=O)Cn1nc2c(Oc3ccc(C)cc3)nc3ccccc3n2c1=O | 6.43 | 0.18
CCc1nnc2c(S(=O)(=O)N(Cc3ccccc3F)c3ccc(F)cc3)cccn12 | 1.79 | -1.76
CCOc1ccc(-n2ccn3c(SCC(=O)Nc4ccc(CC)cc4)nnc3c2=O)cc1 | 18.59 | -0.7
COc1cccc(-n2ccn3c(SCC(=O)Nc4cccc(F)c4)nnc3c2=O)c1 | -6.79 | -18.41
CSc1cccc(NC(=O)Cn2nc3ccc(-c4ccc(C)c(C)c4)nn3c2=O)c1 | -11.35 | -14.99
N#CCn1nc2n(Cc3ccccc3)c(=O)c3ccccc3n2c1=O | 14.89 | 2.96
COc1cccc(-n2ccn3c(SCc4ccc(Cl)cc4)nnc3c2=O)c1 | -2.27 | 1.4
CCOC(=O)c1cccc(NC(=O)Cn2nc3c4cc(-c5ccc(C)c(C)c5)nn4ccn3c2=O)c1 | -12.42 | -16.13
COc1ccccc1NC(=O)Cn1nc2c3cc(-c4ccc(Cl)cc4)nn3ccn2c1=O | 5.68 | -3.99
